The first assay has as its target KCNB1. Nature of the assay: pooled miR-30 sensor sort-seq; sequence = guide strand. As to conditions: shRNA.
TACTCGTTGTCGTCGAGGCTGT had a sensor-assay potency score (higher = more potent) of -0.424.

Take TAGAAGTTGAGGATGGAGGTGA: the sensor-assay potency score (higher = more potent) is 0.819.

For TTCATCTGCTCTTTCTTCTGGT, the sensor-assay potency score (higher = more potent) worked out at 0.512.

TTGAACTTGGTGTCGTCCTCAT yielded a sensor-assay potency score (higher = more potent) of 0.219.

Sequence TTAGTTTTCATGGAACTCTTGG registered a sensor-assay potency score (higher = more potent) of 0.191.

In the case of TAGATCTCGTCGATGCCCCAGT, the sensor-assay potency score (higher = more potent) was -0.693.

TACATGTCTTCCAACTGCTGAA came in with a sensor-assay potency score (higher = more potent) of -0.486.

TTTCTCAACCACAATGTCCATC came in with a sensor-assay potency score (higher = more potent) of -0.571.

With TTTGAACTTGGTGTCGTCCTCA, the sensor-assay potency score (higher = more potent) turned out to be 0.816.

In turn, TTTTCTCCGATCTTGTCCCCGT showed a sensor-assay potency score (higher = more potent) of -0.234.

TACTTTGTCTTTCTTACCCATA: the sensor-assay potency score (higher = more potent) was -1.04.

The target of another assay is KCNC1. Described as above. As to conditions: shRNA.
TTCTTGATGAACTCTACCTTGT gave a sensor-assay potency score (higher = more potent) of -0.835.

The sequence ATGAACTCTACCTTGTTGGGGC yielded a sensor-assay potency score (higher = more potent) of 0.181.

The sequence AATTTCTAAAATTTCTTCCTGG came in with a sensor-assay potency score (higher = more potent) of 0.198.

The sequence TTCAGTTTGGAATCTGCTCTGT yielded a sensor-assay potency score (higher = more potent) of 0.183.

TAAGGAGTAATACATCCCGAAA showed a sensor-assay potency score (higher = more potent) of -1.65.

Sequence TTGATGAACTCTACCTTGTTGG returned a sensor-assay potency score (higher = more potent) of 0.0525.

TAGTAGTTCAGGATGTGCGCGA yielded a sensor-assay potency score (higher = more potent) of 0.436.

TTTCTTTGGTAGTTTCTGCTTA came in with a sensor-assay potency score (higher = more potent) of 0.312.

The sequence TTCTTTGGTAGTTTCTGCTTAG returned a sensor-assay potency score (higher = more potent) of -0.569.

With TTGCGTGCCATTGCGAACGTTC, the sensor-assay potency score (higher = more potent) is -0.65.

Turning to TACTTAGCAATGACAGGGCTTT, the sensor-assay potency score (higher = more potent) was -0.252.

As for TTTTCTTTGGTAGTTTCTGCTT, the sensor-assay potency score (higher = more potent) is -0.644.

Source of the values: the OligoGym collection.
Also: reference of the scale not given here.
